Efflux pump inh: blocks antifungal efflux pumps in multiplex yeast assay | S. cerevisiae Candida pump triplex, Nile Red efflux | inhibition, % at 10 µM | 330,000 compounds, 0.44% hits | AID 485275;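 active = plate passing quality check with inhibition over a set limit, or well fluorescence over plate mean plus 4 SD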;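 note: Nile Red retained in pooled yeast measured as flow cytometry median fluorescence; higher means more Nile Red kept so more efflux inhibition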
AGP1-GFP MLPCN: yeast TOR pathway AGP1-GFP modulation. 320,000 compounds, 0.02% hits. GFP response vs DMSO, % at 10 µM. S. cerevisiae AGP1-GFP multiplex flow cytometry, 3 h; GFP as percent of DMSO wells;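 active = GFP response relative to DMSO above a set limit, near screen average plus 3 SD, cut at about 150% in these data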;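 note: median GFP channel fluorescence of the gated AGP1 strain per well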
MEP2-GFP yeast: modulators of TOR pathway MEP2-GFP in S. cerevisiae; S. cerevisiae MEP2-GFP strain, flow cytometry GFP, 3 h; 100% = DMSO control level; GFP response vs DMSO, % at 10 µM; 330,000 compounds, 0.51% hits; AID 2016;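 active = GFP response versus DMSO above a set limit, roughly screen mean plus 3 SD, cut at about 180% in these data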;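 note: median GFP fluorescence of the barcode-gated MEP2-GFP cells per well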
RPL19A-GFP yeast: modulators of TOR pathway RPL19A-GFP in S. cerevisiae | S. cerevisiae RPL19A-GFP strain, flow cytometry, 3 h; hits give low values | percent response vs DMSO, % at 10 µM | 330,000 compounds, 0.3% hits;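 active = percent response vs DMSO below 50%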;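 note: median channel GFP fluorescence of the barcoded RPL19A-GFP strain; lower means less RPL19A-GFP as with rapamycin TOR inhibition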
CIT2 TOR yeast: modulators of TOR pathway CIT2-GFP in S. cerevisiae; S. cerevisiae CIT2-GFP strain, flow cytometry, 3 h; 100 means same as DMSO wells; AID 2029; GFP response vs DMSO, % at 10 µM; 320,000 compounds, 0.065% hits;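 active = GFP response relative to DMSO above a set limit, near the screen mean plus 3 SD, cut at about 150% in these data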;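 note: ratio of well median GFP fluorescence to mean of DMSO wells on the plate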
LAP4-GFP MLPCN: modulators of TOR pathway LAP4-GFP in S. cerevisiae; S. cerevisiae LAP4-GFP multiplex, flow cytometry GFP, 3 h; median GFP as percent of DMSO wells; GFP response vs DMSO, % at 10 µM; 320,000 compounds, 0.34% hits; AID 2023;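 active = GFP response vs DMSO above a set limit, about the screen mean plus 3 SD, cut at about 150% in these data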
Cmpd fluor yeast: flagged as fluorescent in efflux inhibitor counter-screen; S. cerevisiae AD/pABC3, compound fluorescence, flow cytometry; 1,700 compounds, 4% hits; fluorescence ratio to DMSO, % at 10 µM; shares compounds with Efflux pump inh;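 active = fluorescence ratio to DMSO above its plate's cutoff, the plate mean ratio plus 5 SD, cut at about 210% in these data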;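 note: unstained yeast with no Nile Red so the signal is compound autofluorescence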
CaMdr1 efflux inh: Candida Mdr1 efflux pump inhibition; shares compounds with Efflux pump inh; S. cerevisiae AD/CaMDR1, Nile Red efflux, flow cytometry; inhibition, % at 10 µM; 1,700 compounds, 1% hits; in the data active = inhibition above about 26%;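 note: higher means more Nile Red retained so more efflux inhibition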
Cdr2 pump inh: Candida Cdr2 efflux pump inhibition; 1,700 compounds, 4% hits; Nile Red retention ratio vs DMSO, % at 10 µM; S. cerevisiae AD/CaCDR2, Nile Red retention, flow cytometry; shares compounds with Efflux pump inh; in the data active = Nile Red retention ratio vs DMSO above about 190%;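 note: higher ratio means more blocking of Cdr2 efflux of the dye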
CaCdr1 efflux inh: inhibitors of Candida albicans Cdr1 efflux pump. AID 588522. shares compounds with Efflux pump inh. 1,700 compounds, 1% hits. inhibition, % at 10 µM. S. cerevisiae AD/CaCDR1, Nile Red efflux, flow cytometry;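 active = inhibition above the screen-wide mean plus twice its standard deviation, cut at about 32% in these data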
A number is an active result; - = inactive; . = no result given. Compounds with a hit are over-represented: about 1.3% of the library has one in this group of screens.

SMILES | Efflux pump inh | AGP1-GFP MLPCN | MEP2-GFP yeast | RPL19A-GFP yeast | CIT2 TOR yeast | LAP4-GFP MLPCN | Cmpd fluor yeast | CaMdr1 efflux inh | Cdr2 pump inh | CaCdr1 efflux inh
O=C(NC1CCCCCCC1)NC1CCCCC1 | 1.0 | - | - | - | - | - | - | - | - | -
CN(C)N1C(N)=C(C#N)C(c2ccc3c(c2)OCO3)C2=C1CCCC2=O (configuration not stated) | 2.3 | - | - | - | - | - | - | - | - | -
CCOC(=O)c1cccc(NC(=O)c2ccc(NC(=O)c3ccco3)cc2)c1 | - | - | - | - | - | - | - | - | - | -
CC(C)(C)c1ccc(-n2ncc3c2CCCC3NC(=O)c2csnn2)cc1 (configuration not stated) | - | - | - | - | - | - | . | . | . | .
COc1ccc(NS(=O)(=O)c2cc(NC(=O)c3cnc(C)cn3)ccc2N2CCCC2)cc1 | - | - | - | - | - | - | . | . | . | .
CCSc1cc(N2CCOCC2)nc(-c2ccc(Cl)cc2)n1 | - | - | - | - | - | - | - | - | - | -
COc1cc(/C=C2\N=C(c3ccccc3)OC2=O)ccc1OCc1c(C)no[n+]1[O-] | 10 | - | - | - | - | - | - | - | - | -
Cc1cccc(NS(=O)(=O)c2cc(C(=O)N3CCN(C)CC3)ccc2C)c1 | - | - | - | - | - | - | . | . | . | .
CC(C)c1ccc(S(=O)(=O)Nc2ccc(O)c(Sc3ncn[nH]3)c2)cc1 | - | - | - | - | - | - | - | - | - | -
Cc1cccc(NC(=O)CSc2nc(C)c(Cc3ccccc3)c(=O)[nH]2)c1C | 2.1 | - | - | - | . | - | - | - | - | -
Cc1ccccc1OCCNc1cc(N2CCN(CCO)CC2)ccc1[N+](=O)[O-] | 19 | - | - | - | - | - | - | - | - | -
COc1cc(C2CC(=O)N(CC(=O)NCC3CCCO3)c3ccccc3S2)cc(OC)c1OC (configuration not stated) | - | - | - | - | - | - | . | . | . | .
Cc1sc2ncnc(SC(C)C(=O)N3c4ccccc4Sc4ccccc43)c2c1C (configuration not stated) | 15 | - | - | - | - | - | - | - | - | -
CCOc1ccc(NC(=O)N2CCC(n3c(=O)[nH]c4ccccc43)CC2)cc1 | 0.8 | - | - | - | - | - | - | - | - | -
CCOC(=O)c1c(NC(=O)Cn2nc(C(=O)O)c3ccccc3c2=O)sc2c1CCC(C)C2 (configuration not stated) | 0.5 | - | - | - | - | - | - | - | - | -
CCOc1ccc(CCNC(=O)Cc2ccc(NC3=NC4CS(=O)(=O)CC4S3)cc2)cc1 (configuration not stated) | 0.4 | - | - | - | - | - | - | - | - | -
Cc1cc(C)cc(NC(=O)CCN2CCOCC2)c1 | - | - | - | - | - | - | . | . | . | .
Cc1c(C(=O)NN)nn(-c2ccc(Cl)cc2)c(=O)c1C#N | - | - | - | - | - | - | . | . | . | .
CCc1ccc(C2NC(=S)NC3=C2C(=O)N(c2ccccc2OC)C(c2ccc(CC)cc2)N3)cc1 (configuration not stated) | - | . | - | - | - | - | . | . | . | .
CN(CCCC(=O)O)c1ccc(N=Nc2ccc([N+](=O)[O-])cc2)cc1 | - | . | - | - | . | . | . | . | . | .
COc1ccc(-c2cc(C(=O)Nc3ccc(OC)c(OC)c3)no2)cc1 | 1.4 | - | - | - | - | - | - | - | - | -
O=C1C=C(N2CCCCCC2)C(=O)N1c1ccc(Cl)cc1 | - | - | - | - | - | - | . | . | . | .
O=[N+]([O-])c1ccc(O)c2cccnc12 | - | - | - | - | - | - | . | . | . | .
OCC[n+]1ccc(/C=C/c2c[nH]c3ccccc23)cc1 | 2.5 | - | - | - | - | - | 429 | - | - | -
O=C(COC(=O)C12CC3CC(CC(Cl)(C3)C1)C2)Nc1ccc2[nH]c(=O)[nH]c2c1 | - | - | - | - | - | - | . | . | . | .
SMILES | Efflux pump inh | AGP1-GFP MLPCN | MEP2-GFP yeast | RPL19A-GFP yeast | CIT2 TOR yeast | LAP4-GFP MLPCN | Cmpd fluor yeast | CaMdr1 efflux inh | Cdr2 pump inh | CaCdr1 efflux inh
Cn1c(C(=O)NCCC2=CCCCC2)cc2c(=O)n3ccccc3nc21 | - | - | - | - | - | - | . | . | . | .
COc1ccc(C(=O)NC2CCCc3c2cnn3-c2ccccc2F)o1 (configuration not stated) | - | - | - | - | - | - | - | - | - | -
COC(=O)c1sc(NC(=O)CSc2nnc(Cn3nnc4ccccc43)n2C)nc1C | 14 | - | - | - | - | - | - | - | - | -
CC(C)CCOc1ccc(C(=O)N2CCN(c3ncccn3)CC2)cc1 | 3.5 | - | - | - | - | - | - | - | - | -
O=C(COC(=O)c1c(Cl)cccc1Cl)NCC1CCCO1 (configuration not stated) | 9.0 | - | - | - | - | - | - | - | - | -
O=C(Nc1cccc(NC(=S)NC(=O)c2cccs2)c1)c1ccccc1 | 8.0 | - | - | - | - | - | - | - | - | -
Cc1nc2ccc(C(=O)Nc3ccccc3Cl)cc2s1 | - | - | - | - | - | - | . | . | . | .
Cc1ccc2c(c1)N(C)/C(=C/c1cccc[n+]1C)S2 | 1.2 | - | - | - | - | - | - | - | - | -
Cc1ccc(Cn2nnc3c(=O)[nH]c(C4CCN(S(=O)(=O)c5ccccc5F)CC4)nc32)cc1 | - | - | - | - | - | - | - | - | - | -
CCOc1ccccc1-c1nc(C(N)=O)c2[nH]c(=O)n(-c3ccc(F)cc3)c2n1 | - | - | - | - | - | - | - | - | - | -
Cc1ccnc(NC(=O)c2ccc(S(=O)(=O)NCc3ccco3)cc2)c1 | - | - | - | - | - | - | . | . | . | .
Cc1ccc(S(=O)(=O)NN2C(=O)/C(=C/c3cccs3)SC2=S)cc1 | - | - | - | - | - | - | - | - | - | -
CCOC(=O)N1CCc2c(sc3c2c(=O)n(-c2ccc(CC)cc2)c(=O)n3CC(=O)NCC2CCCO2)C1 (configuration not stated) | - | - | - | - | - | - | . | . | . | .
COc1cc(/C=C(\C#N)c2ccccn2)ccc1OCc1ccc(Cl)cc1 | 6.7 | - | - | - | - | - | - | - | - | -

From PubChem
